Holding throughout (parameters): species or system human, MV4-11 + K-562 + COLO205 + SK-N-BE2 + OVCAR-8
One assay concerns CDK16. The note with it: read-out: apparent Kd, n = 1.
The next assay has as its system CDK17. The note with it: read-out: apparent Kd, n = 1.
Another assay has as its system GSK3A. The note with it: read-out: apparent Kd, n = 1.
The subject of the next assay is CDC42. The note with it: read-out: apparent Kd, n = 1.
In the next assay the test system is MDN1. The note with it: read-out: apparent Kd; compound concentrations: 100 nM and 1000 nM (sheet 'Samples'), CATDS: 0.33246338126543201; n = 1.
The next assay concerns RIOK2. The note with it: read-out: apparent Kd; compound concentrations: 100 nM and 1000 nM (sheet 'Samples'), CATDS: 0.36068630579871103; n = 1.
A further assay deals with T1, DJA1.
T1 construct: gene DNAJA1
The note with it: read-out: apparent Kd; compound concentrations: 100 nM and 1000 nM (sheet 'Samples'), CATDS: 0.11539226669729399; n = 1.

In a further assay the test system is HSP90AA1. The note with it: read-out: apparent Kd; compound concentrations: 100 nM and 1000 nM (sheet 'Samples'), CATDS: 0.12399635685572399; n = 1.
Another assay concerns HSP90B1. The note with it: read-out: apparent Kd; compound concentrations: 100 nM and 1000 nM (sheet 'Samples'), CATDS: 0.12934168659945999; n = 1.
Another assay deals with HSPE1. The note with it: read-out: apparent Kd; compound concentrations: 100 nM and 1000 nM (sheet 'Samples'), CATDS: 0.19606542414911901; n = 1.
Another assay concerns PGK1. The note with it: read-out: apparent Kd; compound concentrations: 100 nM and 1000 nM (sheet 'Samples'), CATDS: 0.21364088639266299; n = 1.
The test system of another assay is PKM. The note with it: read-out: apparent Kd; compound concentrations: 100 nM and 1000 nM (sheet 'Samples'), CATDS: 0.14448823643602399; n = 1.
The test system of another assay is CDK2. The note with it: read-out: apparent Kd; compound concentrations:100 nM and 1000 nM (sheet 'Samples'); n = 1.
The test system of another assay is CDKL5. The note with it: read-out: apparent Kd; compound concentrations:100 nM and 1000 nM (sheet 'Samples'); n = 1.
For a further assay, the system named is CLK4. The note with it: read-out: apparent Kd; compound concentrations:100 nM and 1000 nM (sheet 'Samples'); n = 1.
Another assay relates to CSNK2A1;CSNK2A3. The note with it: read-out: apparent Kd; compound concentrations:100 nM and 1000 nM (sheet 'Samples'); n = 1.
Another assay has as its system CSNK2A2. The note with it: read-out: apparent Kd; compound concentrations:100 nM and 1000 nM (sheet 'Samples'); n = 1.
The next assay has as its system TGFBR2. The note with it: read-out: apparent Kd; compound concentrations:100 nM and 1000 nM (sheet 'Samples'); n = 1.
A further assay deals with FLT3. The note with it: read-out: apparent Kd; compound concentrations:100 nM and 1000 nM (sheet 'Samples'); n = 1.
The test system of another assay is LIMK2. The note with it: read-out: apparent Kd; compound concentrations:100 nM and 1000 nM (sheet 'Samples'); n = 1.
For the next assay, the system named is CDK1. The note with it: read-out: apparent Kd; compound concentrations:100 nM and 1000 nM (sheet 'Samples'); n = 1.
For the next assay, the system named is CDK4. The note with it: read-out: apparent Kd; compound concentrations:100 nM and 1000 nM (sheet 'Samples'); n = 1.
For a further assay, the system named is CDK5. The note with it: read-out: apparent Kd; compound concentrations:100 nM and 1000 nM (sheet 'Samples'); n = 1.
A further assay has as its system CDK6. The note with it: read-out: apparent Kd; compound concentrations:100 nM and 1000 nM (sheet 'Samples'); n = 1.
A further assay deals with CDK7. The note with it: read-out: apparent Kd; compound concentrations:100 nM and 1000 nM (sheet 'Samples'); n = 1.
Another assay relates to CDK9. The note with it: read-out: apparent Kd; compound concentrations:100 nM and 1000 nM (sheet 'Samples'); n = 1.
The subject of the next assay is ICK. The note with it: read-out: apparent Kd; compound concentrations:100 nM and 1000 nM (sheet 'Samples'); n = 1.
The next assay deals with NNT. The note with it: read-out: apparent Kd; compound concentrations:100 nM and 1000 nM (sheet 'Samples'); n = 1.
For a further assay, the system named is PSMC4. The note with it: read-out: apparent Kd; compound concentrations:100 nM and 1000 nM (sheet 'Samples'); n = 1.
The subject of another assay is SLK. The note with it: read-out: apparent Kd; compound concentrations:100 nM and 1000 nM (sheet 'Samples'); n = 1.
The mark [1] stands for this setting: compound concentrations:100 nM and 1000 nM (sheet 'Samples').

Structures are written as SMILES. Like-named read-outs stand apart in the source and are kept apart here.

Consider `CCN1CCC(CC(=O)Nc2n[nH]c3nc(-c4cccs4)c(Br)cc23)CC1.O=C(O)[C@H](O)[C@@H](O)C(=O)O` [SB-739245-AC], for which the potency estimated from few doses in the assay with CDK16 (compound concentrations: 100 nM and 1000 nM (sheet 'Samples'), CATDS: 0.32554244195376097) is 802 nM; with CDK17 (compound concentrations: 100 nM and 1000 nM (sheet 'Samples'), CATDS: 0.31469055739513202) it was 861 nM; in the assay with GSK3A (compound concentrations: 100 nM and 1000 nM (sheet 'Samples'), CATDS: 0.36357302595777402), 647 nM.
On to `Cn1cc(C2=C(c3cccc4ccccc34)C(=O)NC2=O)c2ccccc21` [RO0317253-000], for which the potency estimated from few doses is 2180 nM with CDC42 (compound concentrations: 100 nM and 1000 nM (sheet 'Samples'), CATDS: 0.310592027425942); 1890 nM in the assay on MDN1; 1620 nM in the assay with RIOK2.
For the molecule `Cn1cc(C2=C(c3c4n(c5ccccc35)CCCC4)C(=O)NC2=O)c2ccccc21` [RO0318259-000], the potency estimated from few doses with CDC42 (compound concentrations: 100 nM and 1000 nM (sheet 'Samples'), CATDS: 0.12762221298853901) is 1480 nM; with DJA1 it was 1920 nM; in the assay on HSP90AA1 it was 1590 nM; in the assay with HSP90B1 it was 1440 nM; in the assay on HSPE1 it was 644 nM; with PGK1, 561 nM. In addition, the potency estimated from few doses in the assay with PKM is 1130 nM.
In the case of `CC(C)COC(=O)c1ccc2c(c1)/C(=C/Nc1ccc(S(N)(=O)=O)cc1)C(=O)N2` [GW416981X], the potency estimated from few doses was 964 nM in the assay with CDK16 (setting [1]); 587 nM in the assay with CDK2; 1290 nM in the assay with CDKL5; 1480 nM in the assay on CLK4; 477 nM with CSNK2A1;CSNK2A3; 246 nM with CSNK2A2. Further, the potency estimated from few doses with TGFBR2 was 1860 nM.
As to `CC(=O)Nc1n[nH]c2ncc(-c3ccccc3)cc12` [SB-548492], the potency estimated from few doses in the assay on CDC42 (setting [1]) is 1850 nM; in the assay with FLT3, 1040 nM; in the assay on GSK3A (setting [1]), 748 nM; in the assay with LIMK2, 1150 nM.
Turning to `COc1cccc(F)c1C(=O)c1cnc(NC2CCN(S(C)(=O)=O)CC2)nc1N` [RO4602005-000], the potency estimated from few doses is 9.38 nM in the assay with CDK16 (setting [1]); 73.2 nM in the assay with CDK17 (setting [1]); 228 nM in the assay with CDK1; 37.7 nM in the assay with CDK2; 1450 nM in the assay with CDK4; 234 nM with CDK5. The potency estimated from few doses was 1750 nM in the assay on CDK6; 812 nM with CDK7; 206 nM with CDK9; 146 nM with ICK; 1690 nM in the assay with NNT; 1400 nM in the assay on PSMC4. Further, the potency estimated from few doses in the assay on SLK was 845 nM.

These data come from publication PMC11062922 (Nature Chemical Biology, 2023).
